According to PubChem BioAssay (NCATS):
Values joined by “and” are separate entries in the source; they are usually repeats but may differ in a detail not shown here. Equal values may be shown once. Inconclusive results are not listed. Active and inactive are the calls of the source. Calls follow the shape of the dose curve; as a rule, active = well fitted activation curve with a large enough effect in the signal ratio (not every such curve was filed as active); inconclusive = small, poorly fitted or top-dose-only effect, or a change in a side signal; inactive = flat fitted curve, though single readings scatter; the % refers to the signal ratio.

assay: qHTS assay for small molecule activators of the p53 signaling pathway (AID 651743); conditions: HCT-116 p53RE-bla, beta-lactamase FRET ratio, 16 h; activation: stronger effect = higher value; as to activation: series mostly up to about 92 µM; % of control where 0% means no effect
From the text: National Center for Advancing Translational Sciences [NCATS] NIH Chemical Genomics Center [NCGC] U.S. Environmental Protection Agency [EPA] National Institutes of Environmental Health Sciences [NIEHS] National Toxicology Program [NTP] Assay Overview: p53, a tumor suppressor protein, is activated following cellular insult, including DNA damage and other cellular stresses. The activation of p53 regulates cell fate by inducing DNA repair, cell cycle arrest, apoptosis, or cellular senescence. The activation of p53, therefore, is a good indicator of DNA damage and other cellular stresses. The CellSensor p53RE-bla HCT-116 cell line (Invitrogen) contains a stably integrated beta-lactamase reporter gene under control of the p53 response elements. The activation of the report gene under culture conditions can be detected by fluorescence intensity. This cell line can be used to screen chemicals in a 1536-well plate format and to identify agonists that activate p53 signaling pathway.
Assay Protocol Summary: The p53RE-bla cells were dispensed at 4,000 cells/5 ul/well in 1536-well black wall/clear bottom plates using a Multidrop dispenser. After the assay plates were incubated at a 37 C/5% CO2 incubator for 5 hours, 23 nL of compounds dissolved in DMSO, positive controls or DMSO only was transferred to the assay plate by a pin tool. The plates were incubated at 37 C for 16 hours. After 1 uL of LiveBLAzer B/G FRET substrate was added using a Flying Reagent Dispenser, the plates were incubated at room temperature for 2 hours, and fluorescence intensity was measured by an Envision plate reader.
Potency is read from the fitted curve at half-maximal effect.

SMILES	activation	Potency
O=[N+]([O-])c1ccc(Oc2ccc(Cl)cc2Cl)cc1	-0.909% (inactive)	
CC(C)COP(=O)(OCC(C)C)OCC(C)C	-2.4% (inactive)	
CC(C)(C)C(O)/C(=C\c1ccc(Cl)cc1Cl)n1cncn1 (stereo not given)	9.12% (inactive)	
CCCCCCCCCCCCC1=C(OC(C)=O)C(=O)c2ccccc2C1=O		11.2 µM (active)
ClC1=C(Cl)C2(Cl)C3C4OC4C(Cl)C3C1(Cl)C2(Cl)Cl (stereo not given)	-0.997% (inactive)	
CS/C(C)=N/OC(=O)N(C)SN(C)C(=O)O/N=C(\C)SC	-1.16% (inactive)	
Oc1ccc(C2(c3ccc(O)cc3)c3ccccc3-c3ccccc32)cc1		39.8 µM (active)
CCOP(=O)(OCC)SCSC(C)(C)C	-4.41% (inactive)	
CCSCc1ccccc1OC(=O)NC	3.49% (inactive)	
N#CC(Cl)Cl		39.8 µM (active)
CC1(C)CC/C(=C\c2ccc(Cl)cc2)C1(O)Cn1cncn1 (stereo not given)	-1.43% (inactive)	
CCOP(=S)(OCC)SCCl	0.473% (inactive)	
COC(=O)N(OC)c1ccccc1COc1ccn(-c2ccc(Cl)cc2)n1		5.01 µM (active)
CCCCN(CC)C(=O)SCCC	2.73% (inactive)	
CCOP(=O)(NC(C)C)Oc1ccc(S(C)(=O)=O)c(C)c1 (stereo not given)	0.006% (inactive)	
O=P(O)(O)CN(CP(=O)(O)O)CP(=O)(O)O	-5.96% (inactive)	
COP(=S)(OC)Oc1nc(Cl)c(Cl)cc1Cl	10.9% (inactive)	
CCCOCC(=Nc1ccc(Cl)cc1C(F)(F)F)n1ccnc1	-5.04% (inactive)	
C=CCOC(=O)C(C)(C)OC(=O)c1cc(-n2c(=O)cc(C(F)(F)F)n(C)c2=O)ccc1Cl	4.39% (inactive)	
CSC(=O)c1c(C(F)F)nc(C(F)(F)F)c(C(=O)SC)c1CC(C)C	-0.469% (inactive)	

SMILES	activation	Potency
C1CC[CH]([Sn]([CH]2CCCCC2)[CH]2CCCCC2)CC1	-8.17% (inactive)	
CSc1nc(NC(C)C)nc(NC(C)C)n1	-3.76% (inactive)	
COc1cccc(C(=O)NN(C(=O)c2cc(C)cc(C)c2)C(C)(C)C)c1C	-3.69% (inactive)	
COP(=S)(OC)Oc1ccc([N+](=O)[O-])c(C)c1	-5.64% (inactive)	
Oc1ccc(C(c2ccc(O)cc2)(C(F)(F)F)C(F)(F)F)cc1	22.5% (inactive)	
Nc1nc(N)nc(Cl)n1	14% (inactive) and -1.73% (inactive)	
CCCCOC(=O)[C@@H](C)Oc1ccc(Oc2ccc(C#N)cc2F)cc1	-5.96% (inactive)	
CCSCCSP(=O)(OC)OC	2.18% (inactive)	
O=C1NCCN1Cc1ccc(Cl)nc1	-0.206% (inactive)	
COc1cnc(OC)n2nc(NS(=O)(=O)c3c(OCC(F)F)cccc3C(F)(F)F)nc12	1.45% (inactive)	
Cc1cc(C)nc(Nc2ccccc2)n1	-0.291% (inactive)	
CCOS(=O)(=O)OCC	-2.08% (inactive)	
CCOP(=O)(OCC)OC(Cl)C(Cl)(Cl)Cl (stereo not given)	-3.88% (inactive)	
COc1cc(OC)nc(NC(=O)NS(=O)(=O)c2cc(NC=O)ccc2C(=O)N(C)C)n1	-3.45% (inactive)	
CCOC(=O)Nc1cccc(OC(=O)Nc2ccccc2)c1	-3.18% (inactive)	
C(=NC1CCCCC1)=NC1CCCCC1	5% (inactive)	
CCOc1nc(C(Cl)(Cl)Cl)ns1	-0.297% (inactive)	
O=CNC(N1CCN(C(NC=O)C(Cl)(Cl)Cl)CC1)C(Cl)(Cl)Cl (stereo not given)	-7.11% (inactive)	
COC(=O)c1ccccc1S(=O)(=O)NC(=O)N(C)c1nc(C)nc(OC)n1	0.955% (inactive)	
Clc1ccc([C@@]2(Cn3cncn3)C[C@@H](Br)CO2)c(Cl)c1	-2.11% (inactive)	
